The panel holds about 83,000 compounds, 20% with a hit somewhere; the sample as a whole holds those more often.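 The test compound was applied at a single concentration to cells in 96-well plates for 48 hours, and percent growth was recorded.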 A number with no mark means an inactive call. Activity calls are given as the source filed them. How the source made its calls: active means growth percent below 10; inactive means the rest.

This experiment deals with MDA-MB-468 breast. The experiment can be described thus: NCI-60 one-dose screen, 48 h (100 = growth as untreated, 0 = no growth, -100 = all killed). Particulars: 10 µM unless noted.
Take `O=C1Nc2ccccc2/C1=C/c1cn(C(=O)c2ccc(Cl)cc2)c2ccccc12`: the growth was 97.6%.
In the case of `O=S(=O)(NCCCNc1cc(-c2cn(-c3ccccc3)nc2-c2cccc(O)c2)ccn1)c1cccc(F)c1` it was 7.62% (active); in that of `COc1ccc(-c2nc(-c3nc4ccc(OC)cc4[nH]3)c3ccccn23)cc1`, 72.2%.
As for `COc1ccc(C2=C/C(=C\c3ccc(Cl)cc3)C(=O)N2/N=C/c2ccc(Cl)cc2)cc1`, the growth was 94.3%.
In the case of `Cc1ccc(-c2csc(N/N=C/c3cccs3)n2)cc1` it was 65.1%; in that of `CC1(C)CC(=O)C2=C(C1)N(c1ccc(OC(F)(F)F)cc1)C(N)=C(C#N)C2c1ccc(Cl)cc1` (stereo unspecified), 93.1%.
In the case of `CC(C)C(NC(=O)C1(NC(=O)OCc2ccccc2)CCCC1)C(=O)O` (stereo unspecified) it was 112%.
On to `Nc1ccc(-c2nn3c(CCC(=O)c4nc5ncccc5[nH]4)nnc3s2)c(O)c1`, for which the growth was 74.6%.
In the case of `COc1ccc(Nc2nccc(Nc3ccc4[nH]ncc4c3)n2)cc1` it was 44%.
Regarding `c1ccc2cc3c(Nc4ccc(N5CCOCC5)cc4)ccnc3cc2c1`, the growth was 87.9%.
In the case of `COc1cccc(/C=C2\SC(=Nc3ccc(NC(C)=O)cc3)NC2=O)c1OC` it was 109%.

The values are drawn from PubChem BioAssay (NCI).
